Screening results: PubChem, National Center for Advancing Translational Sciences (NCATS)
Shown are actives, neighbours in structure and some others; about 19% of the full set was active somewhere.
IL-1B inflam inh: qHTS for Inhibitors of Inflammasome Signaling: IL-1-beta AlphaLISA Primary Screen | activity change, % at 57.5 µM | THP-1 LPS/ATP IL-1B secretion, AlphaLISA, 16 h; active compounds read low | 360,000 compounds, 4.7% hits; in the data active means activity change below about -50%; inconclusive means mostly about -30% to -49%
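THP-1 cells pretreated 1 hr with compounds (up to 57.5 uM final), then stimulated with LPS (250 ng/mL final) plus ATP (1.25 mM final); secreted IL-1B measured by AlphaLISA after 16 hr, decreased signal indicating inhibition.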
HT1080 IDH1KD tx: qHTS for induction of synthetic lethality in tumor cells producing 2HG: qHTS for the HT-1080-IDH1KD cell line. HT-1080 IDH1 knockdown viability, ATP luminescence, 48 h. Potency, µM (highest dose often 46.1 µM), for the others: top-dose activity, negative = toxicity, hits mostly cytotoxic. 360,000 compounds, 2% hits;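 further: potency means the concentration at half of the fitted maximal effect; 0% = DMSO wells and -100% = cell-free medium wells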
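% activity derives from luminescence (CellTiter-Glo), normalised to DMSO and no-cell wells. HT-1080-IDH1KD cells, 750/well, had 48 h compound exposure at 37 °C.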
HT1080NT lethal: qHTS for induction of synthetic lethality in tumor cells producing 2HG: qHTS for the HT-1080-NT fibrosarcoma cell line. HT-1080-NT fibrosarcoma viability, CellTiter-Glo ATP luminescence, 48 h. Potency, µM (titrated, usually from 46.1 µM), without a hit: at the highest dose activity, negative = less viability, usual class: cytotoxic. 360,000 compounds, 1.6% hits. AID 686970, 2013;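 further: NT is the 2HG producing partner of a matched IDH1 knockdown line; potency means the concentration at half of the fitted maximal effect; 0% = DMSO-treated cells and -100% = media-only wells without cells; nearly all actives have a fitted effect of over 55% in size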
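Fibrosarcoma NT cells, 750 per well in 5% FBS RPMI, were exposed to compound for 48 hours. Viability: CellTiter-Glo luminescence.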
TDP1 cell noCPT: qHTS for Inhibitors of human tyrosyl-DNA phosphodiesterase 1 (TDP1): qHTS in cells in absence of CPT; DT40 Tdp1-/- hTDP1 cells, no CPT, ATP luminescence, 48 h; Potency, µM (highest dose often 46.2 µM), inactives show top-dose activity change, negative = growth inhibition, actives largely listed as inhibitors; 420,000 compounds, 15% hits; AID 686978, 2013; further: potency means the concentration at half of the fitted maximal effect; nearly all actives have a fitted effect of over 55% in size
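Growth kinetics read by CellTiter-Glo luminescence after ≥48 hr at 37 °C. Cells: DT40 Tdp1-/- stably carrying human TDP1, 400 per well, compound exposure in the absence of CPT (DMSO vehicle).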
DT40 TDP1 CPT: qHTS for Inhibitors of human tyrosyl-DNA phosphodiesterase 1 (TDP1): qHTS in cells in presence of CPT. Potency, µM (series often up to 46.2 µM), without a hit: at the top dose activity change, negative = growth inhibition, most hits filed as inhibitors. 420,000 compounds, 12% hits. chicken DT40 Tdp1-/-;hTDP1 cells + 20 nM CPT, ATP luminescence, 48 h. AID 686979, 2013; further: potency means the concentration at half of the fitted maximal effect; nearly all actives have a fitted effect of over 55% in size
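Chicken DT40 Tdp1-/- cells stably complemented with human TDP1 were seeded at 400 cells/well in medium containing 20 nM camptothecin, exposed to pin-transferred compounds, and grown at 37 °C for at least 48 hr. Viability was read as ATP luminescence.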
The depositor's hits bear a star; ? = inconclusive; · = not tested or not shown. Unless noted, the call rests on the fitted dose curve; in most records, active means well fitted curve in the direction sought with a large enough effect; inconclusive means small, poorly fitted or top-dose-only effect, or another doubt; inactive means no such curve, though single readings can be large; an effect the other way counts as inactive or inconclusive. Unless noted, on the % scale 0 is the no-effect control and ±100 the full control effect.

SMILES	IL-1B inflam inh	HT1080 IDH1KD tx	HT1080NT lethal	TDP1 cell noCPT	DT40 TDP1 CPT
O=C(CCc1ccccc1)Nc1ccccc1[N+](=O)[O-]	4	20%	23%	1%	-2%
O=C(Nc1ccc(CN2CCCCC2)cc1)c1sc2ccccc2c1Cl	-57*	?	?	16µM*	13µM*
CCCCN(C)CCNC(=O)CCn1nc(-c2ccc(Cl)cc2)ccc1=O	-6	0%	-3%	0%	-16%
CCCCN(C)CCNC(=O)CCn1nc(-c2ccc(C)cc2)ccc1=O	-13	0%	0%	-9%	21µM*
COc1ccc(-c2cc(C)no2)cc1S(=O)(=O)N1CCN(c2ccc([N+](=O)[O-])cc2)CC1	31	-8%	-4%	0%	?
C[C@]12CC[C@H](O)CC1=CCC1C2CC[C@@]2(C)C1CC[C@@H]2NC(=O)[C@@H](N)Cc1ccccc1 (some centres not stated)	-96*	-28%	-2%	21µM*	?
CCOc1ccc(N(CC(=O)Nc2cccc(C)c2)S(C)(=O)=O)cc1	-12	-1%	-10%	?	-21%
Cc1cc(C)nc(/N=C(\N)Nc2ccc(S(=O)(=O)O)cc2)n1	34	6%	13%	8%	0%
Cc1sc2ccccc2[n+]1CCCCBr	·	·	·	5.6µM*	4µM*
CCN(Cc1ccccc1)C(c1ccc(C)cc1)c1nnnn1C(C)(C)CC (configuration not stated)	-8	?	-25%	13µM*	?
COc1ccc(-n2c(SCC(=O)N3CCc4ccccc43)nc3c([nH]c4ccccc43)c2=O)cc1	·	·	·	-23%	?
COc1ccc2c(Sc3ccc(Cl)cc3)c(C(=O)NCCCN3CCCCC3)[nH]c2c1	·	·	·	23µM*	23µM*
Cc1ccc(C(=O)NCC(=O)N2CCC(Cc3ccccc3)CC2)cc1	-69*	-23%	0%	?	-15%
O=C(NCCC1CCCCN1S(=O)(=O)c1ccccc1)C(=O)Nc1ccc(F)cc1 (configuration not stated)	?	-3%	3%	?	?
Cc1noc(C)c1C(=O)N1CCC[C@@]2(CCN(c3ccccn3)C2)C1	·	·	·	-2%	12%
O=C(Nc1ccc(F)c(Cl)c1)c1cc(C2CCCCN2C(=O)CCc2ccccc2)on1 (configuration not stated)	-20	-15%	-1%	?	15µM*
NC(=O)c1nsc(C(=O)N(Cc2ccco2)C(C(=O)NCc2ccccc2)c2ccc(O)cc2)c1N (configuration not stated)	-4	-28%	-21%	12µM*	?
Cc1cc(C)cc(NC(=O)N2CCNC(=O)C2CC(=O)Nc2cc(Cl)ccc2Cl)c1 (configuration not stated)	-57*	6%	-2%	?	?
